Sampled rows, rich in hits. Any-hit rate of the full collection: about 19%.
HepG2 tox: kills HepG2 cells in TGF-b inhibitor counter-screen; HepG2 CAGA-GFP viability, ATP luminescence, 18 h; Potency, µM (titrated, usually from 46.1 µM), usual class: cytotoxic; actives 0.76% (n = 410,000); AID 588856
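CellTiter-Glo luminescence gave cytotoxicity after 18 hours at 37 degrees C. The cells were HepG2 CAGA-GFP in 1% FBS DMEM, stimulated with 500 pg/mL TGF-beta after compound addition. %Activity was normalised to no-cell wells (complete cell-killing) and DMSO (no toxicity), and curves were fitted and classified.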
TGFb inhibitor: blocks TGF-b signaling | AID 588855 | actives 1.2% (n = 410,000) | Potency, µM (highest dose often 46.1 µM), most hits filed as inhibitors | HepG2 CAGA-GFP TGF-b/SMAD3 reporter, GFP fluorescence, 18 h; TGF-beta stimulated, 500 pg/mL final; note: nearly all actives have a fitted effect of over 65% in size
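Inhibition was scored as loss of TGF-beta-induced (500 pg/mL final, 18 hours, 37 degrees C) GFP in HEPG2 cells carrying a CAGA-GFP reporter, in DMEM with 1% FBS. Well GFP was summed per cell; Activity was normalised to unstimulated and stimulated DMSO wells, then concentration-response fitting.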
DT40 TDP1 no CPT: qHTS for Inhibitors of human tyrosyl-DNA phosphodiesterase 1 (TDP1): qHTS in cells in absence of CPT; DT40 Tdp1-/- hTDP1 cells, no CPT, ATP luminescence, 48 h; Potency, µM (top dose mostly 46.2 µM), hits mostly inhibitors; actives 15% (n = 420,000); note: nearly all actives have a fitted effect of over 55% in size
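DT40 Tdp1-/-;hTDP1 cells, no CPT (DMSO vehicle only), 400 cells/well; compounds pin-transferred; ≥48 hr, 37 °C; CellTiter-Glo 30 min RT dark, luminescence read.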
IL-1B inflam inh: blocks inflammasome-driven IL-1 beta release | activity change, % at 57.5 µM | actives 4.7% (n = 360,000) | THP-1 LPS/ATP IL-1B secretion, AlphaLISA, 16 h; active compounds read low | AID 743279; in the data active = activity change below about -50%; inconclusive = mostly about -30% to -49%
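THP-1 cells pretreated 1 hr with compounds (up to 57.5 uM final), then stimulated with LPS (250 ng/mL final) plus ATP (1.25 mM final); secreted IL-1B measured by AlphaLISA after 16 hr, decreased signal indicating inhibition.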
TDP1 cell CPT: DT40-hTDP1 cell growth loss with CPT | chicken DT40 Tdp1-/-;hTDP1 cells + 20 nM CPT, ATP luminescence, 48 h | AID 686979 | Potency, µM (series often up to 46.2 µM), hits mostly inhibitors | actives 12% (n = 420,000); note: nearly all actives have a fitted effect of over 55% in size
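Cell growth measured by CellTiter-Glo luminescence after a minimum 48 h, 37 C compound exposure with 20 nM CPT in Tdp1-knockout DT40 cells stably expressing hTDP1, seeded 400/well; qHTS titration format.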
S-ASM inh: human S-ASM enzyme inhibition; P17405; placental ASM, HMU-PC fluorogenic substrate, 60 min; Potency, µM (titrated, usually from 57.5 µM), usual class: inhibitors; actives 0.006% (n = 340,000); AID 504937
Target sequence (P17405 47-631 limits assumed): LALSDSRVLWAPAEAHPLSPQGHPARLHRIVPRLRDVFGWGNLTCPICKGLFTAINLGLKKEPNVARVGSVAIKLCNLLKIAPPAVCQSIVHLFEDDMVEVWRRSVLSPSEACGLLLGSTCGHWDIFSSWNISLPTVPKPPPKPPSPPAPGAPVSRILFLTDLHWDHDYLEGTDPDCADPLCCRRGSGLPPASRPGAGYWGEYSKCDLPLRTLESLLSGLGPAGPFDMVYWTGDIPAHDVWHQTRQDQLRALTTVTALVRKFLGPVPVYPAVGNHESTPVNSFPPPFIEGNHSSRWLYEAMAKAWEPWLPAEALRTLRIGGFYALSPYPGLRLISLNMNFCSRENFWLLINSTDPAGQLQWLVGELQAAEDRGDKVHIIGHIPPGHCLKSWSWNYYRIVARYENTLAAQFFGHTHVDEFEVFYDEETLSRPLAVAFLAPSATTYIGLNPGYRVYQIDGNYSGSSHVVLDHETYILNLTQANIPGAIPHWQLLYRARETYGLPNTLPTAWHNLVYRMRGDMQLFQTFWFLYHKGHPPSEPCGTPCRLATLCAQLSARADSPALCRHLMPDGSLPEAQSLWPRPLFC
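Human placenta-derived ASM preincubated with compound 10 min at room temperature, then reacted with 9 uM (final) fluorogenic HMU-PC substrate for 60 min at 37 C. Stop solution raises pH to 10; fluorescence read at Ex 386/Em 447 nm.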
A number is an active result; ! = not confirmed by another sample. Unless noted, calls come from the whole dose curve; as a rule, active = well fitted curve in the direction sought with a large enough effect; inconclusive = small, poorly fitted or top-dose-only effect, or another doubt; inactive = no such curve, though single readings can be large; an effect the other way counts as inactive or inconclusive.

`O=C1CCC(=O)N1N1C(=O)C2C3c4ccccc4C(c4ccccc43)C2C1=O` (stereo not given) gave HepG2 tox inactive, TGFb inhibitor inactive, DT40 TDP1 no CPT inactive, IL-1B inflam inh inactive, TDP1 cell CPT inactive and S-ASM inh inactive.
For CC(C)CCn1c(=O)c2ccccc2n2c(CN(C)Cc3ccccc3)nnc12 the results were HepG2 tox inactive, TGFb inhibitor inactive, DT40 TDP1 no CPT 16µM, IL-1B inflam inh inactive, TDP1 cell CPT 23µM and S-ASM inh inactive.
COC(=O)c1ccccc1NC(=O)CC(=O)Nc1ccccc1C(=O)OC was read as HepG2 tox inactive, TGFb inhibitor inactive, DT40 TDP1 no CPT inconclusive, IL-1B inflam inh inactive, TDP1 cell CPT inactive and S-ASM inh inactive.
For O=C(Nc1cccc(F)c1)C1CCCN(C(=O)c2ccc(Cl)cc2)C1 (stereo not given) the results were HepG2 tox inactive, TGFb inhibitor inconclusive, DT40 TDP1 no CPT 18.4µM, IL-1B inflam inh inactive, TDP1 cell CPT 20.6µM and S-ASM inh inactive.
`COc1ccc(Cl)cc1NC(=O)CN(C)C(=O)c1cn(-c2ccccc2)nc1-c1cccnc1` gave HepG2 tox inactive, TGFb inhibitor inactive, DT40 TDP1 no CPT inconclusive, IL-1B inflam inh -91, TDP1 cell CPT 18µM and S-ASM inh inactive.
`O=C(CN1C(=O)C(c2ccccc2)Oc2cccnc21)NCc1ccccc1F` (stereo not given) gave HepG2 tox inactive, TGFb inhibitor inactive, DT40 TDP1 no CPT inconclusive, IL-1B inflam inh inactive, TDP1 cell CPT 21µM and S-ASM inh inactive.
For OCC1OC(n2cnc3c(=S)nc[nH]c32)C(O)C1O (stereo not given) the results were HepG2 tox inactive, TGFb inhibitor 10µM!, DT40 TDP1 no CPT inconclusive and TDP1 cell CPT 10µM!.
`CCOc1ccc(-n2c(SCC(=O)Nc3ccc(Br)cc3)nc3n[nH]c(C)c3c2=N)cc1` gave HepG2 tox inactive, TGFb inhibitor inconclusive, DT40 TDP1 no CPT 7.3µM, IL-1B inflam inh inactive, TDP1 cell CPT 13µM and S-ASM inh inactive.
O=C(O)CCC(=O)Nc1ccc(Br)cc1C(=O)c1ccc(Cl)cc1 was read as HepG2 tox inactive, TGFb inhibitor inactive, DT40 TDP1 no CPT inactive, IL-1B inflam inh inactive, TDP1 cell CPT inactive and S-ASM inh inactive.
`CCN1C(=O)N/C(=C/c2ccc(C)o2)C1=O` gave HepG2 tox inactive, TGFb inhibitor inactive, DT40 TDP1 no CPT 21µM, IL-1B inflam inh inactive, TDP1 cell CPT 23µM and S-ASM inh inactive.
For Cc1cccc(N2CCN(C(=O)CNC(=O)Cc3ccccc3)CC2)c1C the results were HepG2 tox inactive, TGFb inhibitor inactive, DT40 TDP1 no CPT inconclusive, IL-1B inflam inh inactive, TDP1 cell CPT inconclusive and S-ASM inh inactive.
`CCc1nn(CC(=O)NCCc2ccc(S(N)(=O)=O)cc2)c(=O)c2cc3sccc3n12` gave HepG2 tox inactive, TGFb inhibitor inactive, DT40 TDP1 no CPT inactive, IL-1B inflam inh inactive, TDP1 cell CPT inactive and S-ASM inh inactive.
S=C(Nc1ccc(CN2CCCCC2)cc1)Nc1cccc(Cl)c1Cl was read as HepG2 tox inactive, TGFb inhibitor inactive, DT40 TDP1 no CPT 18µM, IL-1B inflam inh inactive, TDP1 cell CPT inconclusive and S-ASM inh inactive.
Screening Fc1c(F)c(F)c(/C=N/NC(=S)Nc2cccnc2)c(F)c1F returned HepG2 tox inactive, TGFb inhibitor inactive, DT40 TDP1 no CPT 18µM, IL-1B inflam inh -102, TDP1 cell CPT inconclusive and S-ASM inh inactive.
`COc1ccc(NS(=O)(=O)c2ccc(C)c(C(=O)N3CCCCCCC3)c2)cc1` gave HepG2 tox inactive, TGFb inhibitor inactive, DT40 TDP1 no CPT inconclusive, IL-1B inflam inh inactive, TDP1 cell CPT inconclusive and S-ASM inh inactive.
`O=C(CNC1CCCC1)Nc1ccc(S(=O)(=O)N2CCCCC2)cc1` gave HepG2 tox inactive, TGFb inhibitor inactive, DT40 TDP1 no CPT inconclusive, IL-1B inflam inh inactive, TDP1 cell CPT inactive and S-ASM inh inactive.

Screening results as filed in PubChem.
